Data as given in PubChem BioAssay (Tox21).
Records with an inconclusive call do not appear. The source made the active and inactive calls. Unless noted, calls follow the shape of the dose curve; as a rule, active = well fitted curve in the direction sought with a large enough effect in the repeat runs; inconclusive = weak or mixed curves; inactive = no such curve, though single readings can be large; an effect the other way counts as inactive or inconclusive.

Columns and labels:
[1] = qHTS RealTime-Glo MT Cell Viability Assay in HEK293 cells - 0 hour (AID 1224880); also: nearly all actives have a fitted effect of over 45% in size; also: potency is read from the fitted curve at half-maximal effect; as to activity change, negative = cytotoxicity: top concentration of the series differs between compounds
How it was run: (§1)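 qHTS format; HEK293 cells with NanoLuc/prosubstrate reagent, 37 C/5% CO2 for 5 h pre-dosing; compounds 23 nL in DMSO; luminescence at each time point reflects viable cells.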

[2] = A CellTox Green Cytotoxicity Assay to monitor cytotoxicity in HEK293 cells - 32 hour (AID 1224881); also: nearly all actives have a fitted effect of over 40% in size
How it was run: (§2)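 Each value comes from one timepoint of a single continuous run in which HEK293 cells with CellTox Green were exposed to compound for up to 40 h at 37 C, dye fluorescence rising with cell death.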

[3] = A CellTox Green Cytotoxicity Assay to monitor cytotoxicity in HepG2 cells - 0 hour (AID 1224882); also: nearly all actives have a fitted effect of over 35% in size
How it was run: (§3)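 Continuous culture of HepG2 cells with a membrane-impermeant DNA dye; rising fluorescence marks dead cells. Compound exposure lasted up to 40 h at 37 C, with reads every 8 h from 0 h.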

[4] = A CellTox Green Cytotoxicity Assay to monitor cytotoxicity in HepG2 cells - 32 hour (AID 1224883); also: nearly all actives have a fitted effect of over 50% in size
How it was run: as §3

[5] = qHTS RealTime-Glo MT Cell Viability Assay in HepG2 cells - 16 hour (AID 1224885); also: nearly all actives have a fitted effect of over 50% in size
How it was run: (§4)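 HepG2 suspension premixed with RealTime-Glo reagents is plated at 600 cells per well and left 5 h at 37 C/5% CO2. Compounds in DMSO then go in, and bioluminescence reflecting viable cell number is recorded over 40 h.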

[6] = qHTS RealTime-Glo MT Cell Viability Assay in HEK293 cells - 24 hour (AID 1224886); also: nearly all actives have a fitted effect of over 50% in size; also: potency is read from the fitted curve at half-maximal effect; as to activity change, negative = cytotoxicity: top concentration of the series differs between compounds
How it was run: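 Reads taken at 0, 8, 16, 24, 32 and 40 h from the same wells. HEK293 cells (600/well) carried RealTime-Glo reagents from seeding, with compound added after a 5 h settle at 37 C.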

[7] = qHTS RealTime-Glo MT Cell Viability Assay in HEK293 cells - 8 hour (AID 1224887); also: top concentration of the series differs between compounds; nearly all actives have a fitted effect of over 50% in size
How it was run: as §1

[8] = A CellTox Green Cytotoxicity Assay to monitor cytotoxicity in HEK293 cells - 16 hour (AID 1224888); also: nearly all actives have a fitted effect of over 35% in size
How it was run: as §2

[9] = qHTS RealTime-Glo MT Cell Viability Assay in HepG2 cells - 0 hour (AID 1224889); also: nearly all actives have a fitted effect of over 50% in size
How it was run: as §4

[10] = A CellTox Green Cytotoxicity Assay to monitor cytotoxicity in HepG2 cells - 8 hour (AID 1224890); also: nearly all actives have a fitted effect of over 45% in size
How it was run: as §3

[11] = qHTS assay to identify small molecule antagonists of the estrogen receptor alpha (ER-alpha) signaling pathway using the BG1 cell line in the presence of 0.1 nM 17-beta-estradiol - cell viability counter screen (AID 1259241); also: nearly all actives have a fitted effect of over 40% in size; also: potency is read from the fitted curve at half-maximal effect
How it was run: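 In this screen, hormone-deprived VM7Luc4E2 cells were seeded at 4,000 per well, dosed with compound and 0.1 nM estradiol final, and incubated 22 hr at 37C and 5% CO2; fluorogenic live-cell protease signal reported viability.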

[12] = qHTS assay to identify small molecule antagonists of the androgen receptor (AR) signaling pathway using the MDA cell line in the presence of 0.5 nM R1881 - cell viability counter screen (AID 1259242); also: nearly all actives have a fitted effect of over 45% in size
How it was run: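 Fluorescence from CellTiter-Fluor, which reports protease activity of live cells, was read 30 min after reagent addition to MDA-kb2 cells that had been incubated 16 hr with compound and 0.5 nM R1881.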

[13] = molecular target: Androgen receptor (Homo sapiens) (UniProt P10275); assay: qHTS assay to identify small molecule antagonists of the androgen receptor (AR) signaling pathway using the MDA cell line in the presence of 0.5 nM R1881 (AID 1259243); also: nearly all actives have a fitted effect of over 50% in size
Sequence of Androgen receptor (Homo sapiens) (P10275 whole entry, looked up): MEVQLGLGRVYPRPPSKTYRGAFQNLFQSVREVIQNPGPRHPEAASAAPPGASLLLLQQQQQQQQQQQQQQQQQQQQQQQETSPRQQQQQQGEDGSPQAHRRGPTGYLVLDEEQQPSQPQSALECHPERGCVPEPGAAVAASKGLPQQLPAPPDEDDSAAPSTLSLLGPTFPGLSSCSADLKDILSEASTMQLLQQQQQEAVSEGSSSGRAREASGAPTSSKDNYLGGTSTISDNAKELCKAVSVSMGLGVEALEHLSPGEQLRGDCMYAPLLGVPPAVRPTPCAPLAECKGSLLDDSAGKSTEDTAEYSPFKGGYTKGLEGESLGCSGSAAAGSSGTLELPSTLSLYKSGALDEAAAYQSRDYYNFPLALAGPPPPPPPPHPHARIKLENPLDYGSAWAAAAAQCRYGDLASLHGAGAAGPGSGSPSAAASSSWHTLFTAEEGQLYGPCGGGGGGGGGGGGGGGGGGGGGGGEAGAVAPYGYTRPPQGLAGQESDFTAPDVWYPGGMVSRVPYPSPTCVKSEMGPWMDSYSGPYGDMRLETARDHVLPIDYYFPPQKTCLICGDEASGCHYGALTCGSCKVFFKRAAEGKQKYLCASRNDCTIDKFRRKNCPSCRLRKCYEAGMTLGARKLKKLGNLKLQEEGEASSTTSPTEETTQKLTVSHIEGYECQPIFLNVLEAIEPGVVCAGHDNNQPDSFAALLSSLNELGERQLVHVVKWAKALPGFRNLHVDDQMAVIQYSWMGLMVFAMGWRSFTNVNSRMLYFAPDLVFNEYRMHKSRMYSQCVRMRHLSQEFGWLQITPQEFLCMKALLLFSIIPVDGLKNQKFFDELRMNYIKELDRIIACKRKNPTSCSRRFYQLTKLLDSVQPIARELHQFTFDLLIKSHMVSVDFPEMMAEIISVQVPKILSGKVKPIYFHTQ
How it was run: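 Inhibition of R1881 (0.5 nM final) induced reporter signal was measured in human MDA-kb2 cells; note the MMTV promoter also responds to GR. Exposure lasted 16 hr at 37C.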

[14] = qHTS assay to identify small molecule HDAC inhibitors (AID 1259364); also: nearly all actives have a fitted effect of over 45% in size; also: potency is read from the fitted curve at half-maximal effect; as to activity change, negative = inhibition: top concentration of the series differs between compounds
How it was run: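 Endogenous HDAC class I/II activity was measured in wild-type HCT-116 cells by HDAC-Glo luminescence after 2 h compound treatment.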

[15] = qHTS assay to identify small molecule HDAC inhibitors - cell viability counter screen (AID 1259365)
How it was run: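 Measured quantity is CellTiter-Glo luminescence from wild-type HCT-116 cells after compound incubation of 2hr at 37C, 5% CO2; reagent developed 30min at room temperature.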

[16] = qHTS assay to identify small molecule agonists of the sonic hedgehog signaling (Shh) pathway - cell viability counter screen (AID 1259366); also: nearly all actives have a fitted effect of over 50% in size; also: potency is read from the fitted curve at half-maximal effect
How it was run: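 In quantitative high-throughput format, 3T3 Gli1-Luc cells were exposed to compounds for 24hr and multiplexed for viability using CellTiter-Fluor, incubated 1hr at 37C before the fluorescence read.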

[17] = qHTS assay to identify small molecule antagonists of the sonic hedgehog signaling (Shh) pathway - cell viability counter screen (AID 1259367); also: nearly all actives have a fitted effect of over 55% in size; also: potency is read from the fitted curve at half-maximal effect
How it was run: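 NIH/3T3-derived Gli1-Luc reporter cells, 2,000/well, plated 4 hr before compound addition, then stimulated with conditioned medium for 24 hr at 37C. Viability measured in the same wells by CellTiter-Fluor fluorescence, reagent added at 23 hr for 1 hr.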

[18] = molecular target: Estrogen receptor (Homo sapiens) (UniProt P03372); assay: qHTS assay to identify small molecule antagonists of the estrogen receptor alpha (ER-alpha) signaling pathway using the BG1 cell line in the presence of 0.1 nM 17-beta-estradiol (AID 1259244); also: nearly all actives have a fitted effect of over 50% in size
Sequence of Estrogen receptor (Homo sapiens) (P03372 whole entry, looked up): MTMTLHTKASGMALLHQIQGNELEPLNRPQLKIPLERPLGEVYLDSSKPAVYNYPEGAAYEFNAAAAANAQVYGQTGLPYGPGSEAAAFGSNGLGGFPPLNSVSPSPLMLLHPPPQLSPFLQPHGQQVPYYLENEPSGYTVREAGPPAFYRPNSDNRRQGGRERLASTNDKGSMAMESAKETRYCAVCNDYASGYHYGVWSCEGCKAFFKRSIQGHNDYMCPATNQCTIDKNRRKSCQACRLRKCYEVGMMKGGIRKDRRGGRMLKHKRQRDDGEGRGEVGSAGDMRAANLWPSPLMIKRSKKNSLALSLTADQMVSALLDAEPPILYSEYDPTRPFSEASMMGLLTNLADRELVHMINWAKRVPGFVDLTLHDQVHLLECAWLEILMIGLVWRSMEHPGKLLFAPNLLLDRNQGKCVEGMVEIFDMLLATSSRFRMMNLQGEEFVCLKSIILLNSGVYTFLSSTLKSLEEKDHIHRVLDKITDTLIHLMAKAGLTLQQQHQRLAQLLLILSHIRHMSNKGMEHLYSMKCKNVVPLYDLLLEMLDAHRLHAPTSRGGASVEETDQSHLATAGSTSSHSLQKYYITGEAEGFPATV
How it was run: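 Quantitative high-throughput screen in VM7Luc4E2 cells: compound plus 0.1 nM E2 (final), 22 h, 37C, 5% CO2; ONE-Glo added, 30 min room temperature, luminescence measured.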

[19] = A CellTox Green Cytotoxicity Assay to monitor cytotoxicity in HEK293 cells - 8 hour (AID 1224884); also: nearly all actives have a fitted effect of over 35% in size
How it was run: as §2

[20] = qHTS assay to identify small molecule phospholipidosis (PLD) inducers (AID 1259344; active = well fitted curve in the direction sought with a large enough effect; an effect the other way counts as inactive or inconclusive)
How it was run: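 HepG2 cells, 900/well, treated with compound plus LipidTOX Red for 24 h at 37 C; amiodarone positive and DMSO negative controls. Fixed with paraformaldehyde/Hoechst, then high-content imaging scored LipidTOX pit count and integrated intensity per well and per cell.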
% is scaled to controls: 0 for no effect and ±100 for the full control effect.

C=CCCCCCCCCCCCC
inactive: Potency [1] | Potency [2] | outcome [3] | Potency [4] | outcome [5] | Potency [6] | Potency [7] | outcome [8] | Potency [9] | outcome [10] | Potency [11] | outcome [12] | Potency [13] | Potency [14] | outcome [15] | Potency [16] | Potency [17]

CN1CCN(CC(=O)N2c3ccccc3C(=O)Nc3cccnc32)CC1
inactive: activity change, negative = cytotoxicity [1] 7.23% [at 6.97 µM] | cytotoxicity increase [2] -2.73% [at 6.97 µM] | cytotoxicity [3] -13.6% [at 6.97 µM] | cytotoxicity increase [4] -13% [at 6.97 µM] | activity change, negative = cytotoxic [5] 0.498% [at 6.97 µM] | activity change, negative = cytotoxicity [6] 6.44% [at 6.97 µM] | activity change, negative = cytotoxicity [7] 17.8% [at 6.97 µM] | activity change [8] -1.08% [at 6.97 µM] | activity change, negative = cytotoxicity [9] 2.23% [at 6.97 µM] | cytotoxicity increase [10] -13.9% [at 6.97 µM] | activity change, negative = cytotoxicity [11] 5.03% [at 8.39 µM] | viability change, negative = cytotoxic [12] 1.29% [at 8.39 µM] | activity change, negative = inhibition [18] 8.49% [at 8.39 µM] | activity change, negative = inhibition [14] 0.529% [at 8.39 µM] | viability change, negative = cytotoxic [16] 1.72% [at 8.39 µM] | viability change, negative = cytotoxic [17] 0.196% [at 8.39 µM]

O=C(OCC(O)CO)c1ccccc1Nc1ccnc2c(C(F)(F)F)cccc12 (configuration not stated)
active: Potency [6] 4.77 µM
inactive: Potency [1] | Potency [2] | outcome [3] | Potency [4] | Potency [19] | outcome [5] | outcome [8] | Potency [9] | Potency [11] | outcome [12] | Potency [13] | Potency [18] | Potency [14] | outcome [15] | Potency [16] | Potency [17]

C=CC(OCC)OCC
inactive: Potency [1] | Potency [2] | outcome [3] | Potency [4] | Potency [19] | outcome [5] | Potency [6] | outcome [8] | Potency [9] | Potency [11] | outcome [12] | Potency [14] | outcome [15] | Potency [16] | Potency [17]

CC(=O)Nc1ccc(S(=O)(=O)Cl)cc1
inactive: Potency [1] | Potency [2] | outcome [3] | Potency [4] | Potency [19] | outcome [5] | Potency [6] | outcome [8] | Potency [9] | outcome [10] | Potency [11] | outcome [12] | Potency [14] | outcome [15] | Potency [16] | Potency [17]

O=C1c2ccccc2C(=O)c2cc(S(=O)(=O)O)ccc21
inactive: Potency [1] | Potency [2] | outcome [3] | Potency [4] | Potency [19] | outcome [5] | outcome [8] | Potency [9] | outcome [10] | Potency [11] | outcome [12] | Potency [18] | outcome [15] | Potency [16] | Potency [17]
active: Potency [14] 2.44 µM

CCOCCOCCOCC
inactive: Potency [1] | Potency [2] | outcome [3] | Potency [4] | Potency [19] | outcome [5] | Potency [6] | outcome [8] | Potency [9] | outcome [10] | Potency [11] | outcome [12] | Potency [14] | outcome [15] | Potency [16] | Potency [17]

CC1COc2ccccc2N1 (configuration not stated)
inactive: Potency [1] | Potency [2] | outcome [3] | Potency [4] | Potency [19] | outcome [5] | Potency [7] | outcome [8] | Potency [11] | outcome [12] | Potency [14] | outcome [15] | Potency [16] | Potency [17]

CC(CC=O)CCCC(C)(C)O (configuration not stated)
inactive: Potency [1] | Potency [2] | outcome [3] | Potency [4] | Potency [19] | outcome [5] | Potency [6] | outcome [8] | outcome [10] | Potency [11] | outcome [12] | Potency [13] | Potency [18] | Potency [14] | outcome [15] | Potency [16] | Potency [17]

COCCOC(=O)C1=C(C)NC(C)=C(C(=O)OC(C)C)C1c1cccc([N+](=O)[O-])c1 (configuration not stated)
active: Potency [1] 2.39 µM
inactive: Potency [2] | outcome [3] | Potency [4] | Potency [19] | outcome [8] | outcome [10] | Potency [11] | outcome [12] | Potency [18] | outcome [20] | Potency [14] | outcome [15] | Potency [16] | Potency [17]

O=C(OCC1(COC(=O)c2cccnc2)CCCC(COC(=O)c2cccnc2)(COC(=O)c2cccnc2)C1O)c1cccnc1
inactive: Potency [1] | Potency [2] | outcome [3] | Potency [4] | Potency [19] | outcome [5] | Potency [6] | outcome [8] | Potency [9] | Potency [11] | outcome [12] | Potency [14] | outcome [15]

O=P(O)(O)OP(=O)(O)O
inactive: Potency [1] | Potency [2] | outcome [3] | Potency [4] | Potency [19] | outcome [5] | Potency [6] | outcome [8] | outcome [10] | Potency [11] | outcome [12] | outcome [20] | Potency [14] | outcome [15] | Potency [16] | Potency [17]

CCCCCCOC(=O)CC
inactive: Potency [1] | Potency [2] | outcome [3] | Potency [4] | Potency [19] | outcome [5] | Potency [6] | outcome [8] | Potency [9] | outcome [10] | Potency [11] | outcome [12] | Potency [18] | Potency [14] | outcome [15] | Potency [16] | Potency [17]

CN(C)CCOCCO
inactive: Potency [1] | Potency [2] | outcome [3] | Potency [4] | Potency [19] | outcome [5] | Potency [6] | outcome [8] | Potency [9] | outcome [10] | Potency [11] | Potency [18] | Potency [14] | outcome [15] | Potency [16] | Potency [17]

Nc1ccc([N+](=O)[O-])c(N)c1
inactive: Potency [1] | Potency [2] | outcome [3] | Potency [4] | Potency [19] | outcome [5] | Potency [6] | outcome [8] | Potency [9] | outcome [10] | Potency [18] | Potency [14] | outcome [15]
active: Potency [11] 53.1 µM | Potency [16] 29.9 µM | Potency [17] 33.5 µM
